uPA generation: cell surface uPA generation inhibition; Potency, µM (titrated, usually from 38.3 µM), usual class: inhibitors; cell surface uPA generation assay, qHTS; 330,000 compounds, 0.31% hits; AID 540303; active means well fitted inhibition curve with a large enough effect; inconclusive means small, poorly fitted or top-dose-only effect; inactive means no such curve, though single readings can be large or run the other way; tested in mouse RAW 264.7 cells; further: nearly all actives have a fitted effect of over 55% in size
TCR activator: T cell receptor activation; AID 504894; primary human leukocytes, anti-CD3, IL-2 HTRF, 48 h; 330,000 tested, under 10 active; Potency, µM (doses to about 9.22 µM), hits mostly activators
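Compounds are tested in HTS on primary human leukocytes co-incubated with a-CD3 beads for 48 hr. IL-2 output is measured by time-resolved FRET.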
ClpP mod: qHTS Assay for Activators of ClpP; 340,000 compounds, 1.9% hits; AID 651965, 2013; purified B. subtilis ClpP, FRET peptide cleavage, 20 min; Potency, µM (doses to about 57.5 µM); ATP-dependent Clp protease proteolytic subunit (Bacillus subtilis (strain 168)), P80244; active means well fitted falling curve with a large enough effect; inconclusive means small, poorly fitted or top-dose-only effect; inactive means no such curve, though single readings can be large or run the other way; further: the source files actives as falling curves though it sought activators and does not explain the sign; nearly all actives have a fitted effect of over 65% in size
Target sequence (P80244 whole entry, looked up): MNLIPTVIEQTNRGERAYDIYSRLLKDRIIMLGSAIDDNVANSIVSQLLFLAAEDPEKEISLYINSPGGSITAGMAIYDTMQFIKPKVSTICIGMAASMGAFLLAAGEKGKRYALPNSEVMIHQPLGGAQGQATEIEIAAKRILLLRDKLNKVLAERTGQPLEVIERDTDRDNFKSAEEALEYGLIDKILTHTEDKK
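Buffer: 100 mM Tris/HCl pH8, 100 mM KCl, 0.05% low protease BSA, 2.5% glycerol, 0.01% Tween-20. ClpP 10 microg/mL final; 20 min RT; delta FRET normalized to ADEP and DMSO controls.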
Sfp PPTase inh: Sfp phosphopantetheinyl transferase inhibition; Biochemical Sfp PPTase activity, qHTS; Potency, µM, most hits filed as inhibitors; 310,000 compounds, 3.5% hits; AID 1490;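 further: the enzyme is Sfp with the accession as filed and its product quenches rhodamine fluorescence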
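Fluorescence-quenching assay: 15 nM Sfp-PPTase preincubated 15 min at room temperature with compound, then 5 uM rhodamine-CoA and 12.5 uM BHQ-2-labelled YbbR peptide added. Fluorescence (ex 525/em 598 nm) read at start and after 30 min; difference gives rate.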
Each line names hits and unclear results; the compound was inactive in the other large screens. A selection: hits, their analogues and other compounds. The true share with any hit is near 4.2%. Unless noted, the call rests on the fitted dose curve; in most records, active means well fitted curve in the direction sought with a large enough effect; inconclusive means small, poorly fitted or top-dose-only effect, or another doubt; inactive means no such curve, though single readings can be large; an effect the other way counts as inactive or inconclusive.

COCCn1cc(C(=O)NCc2cccs2)c2c3ccccc3n(C)c2c1=O	ClpP mod 20µM (no result: TCR activator)
Cc1c(Cc2ccc3c(c2)OCO3)sc(NC(=O)c2cccc3ccccc23)c1C(N)=O	uPA generation inconclusive, Sfp PPTase inh 35µM
C#CCn1c(=O)c2c(nc(/C=C/c3cccc(OC)c3)n2C)n(CCCOP(=O)(O)O)c1=O	none (no result: uPA generation, TCR activator, ClpP mod)
Cc1cc(C)c2c(N)c(C(=O)c3ccccc3)oc2n1	Sfp PPTase inh inconclusive (no result: TCR activator)
C/C=C/COC(=O)c1[nH]c2c(c1C)C(=O)CC(c1ccc(N(C)C)cc1)C2 (stereo not given)	uPA generation inconclusive
CN(c1cccc(Cl)c1)S(=O)(=O)c1cccc(C(=O)Nc2nc3ccccc3[nH]2)c1	none
Oc1ccc(N2CCN(c3ccnc4cc(Cl)ccc34)CC2)cc1	Sfp PPTase inh inconclusive (no result: ClpP mod)
CCOC(=O)c1cc2c(=O)n3ccccc3nc2n(CCOC)c1=NC(=O)C(C)(C)C	ClpP mod 17.8µM
CC(C)(Oc1ccc(-c2ccco2)cc1)C(=O)O	Sfp PPTase inh 35µM (no result: uPA generation, TCR activator, ClpP mod)
Cc1ccc(-n2c(SCC(=O)NCc3ccc(F)cc3)nc3c([nH]c4ccccc43)c2=O)cc1	ClpP mod 32µM (no result: uPA generation, TCR activator, Sfp PPTase inh)
C=CCNC(=S)Nc1cccc(NC(=S)NCC=C)c1	none
CC(=O)Nc1cccc(-c2csc(Nc3ccccn3)n2)c1	Sfp PPTase inh 89µM (no result: TCR activator)
CC(=O)Nc1ccc(OCCOc2ccc(NC(C)=O)cc2)cc1	none
Cc1nc(C)c(/C(O)=C\c2nc3ccc([N+](=O)[O-])cc3oc2=O)o1	Sfp PPTase inh 56µM
C=CCN1CN(S(=O)(=O)c2cccs2)c2nc3ccccc3nc21	ClpP mod 25µM (no result: uPA generation, TCR activator)
O=C(NCC1CCCO1)c1ccc(C(=O)NCC2CCCO2)cc1 (stereo not given)	ClpP mod inconclusive
CCN1/C(=C/c2ccc3cc(C)ccc3[n+]2CC)Sc2ccccc21	uPA generation inconclusive, Sfp PPTase inh 11µM
CC(=O)c1sc2c(c1C)c(=O)n(-c1ccc(Cl)cc1)c(=O)n2Cc1cc(=O)n2cc(Cl)ccc2n1	none (no result: uPA generation, TCR activator, Sfp PPTase inh)
COC(=O)c1[nH]c2cc(OC)c(OC)cc2c1NC(=O)Oc1ccccc1	ClpP mod 32µM, Sfp PPTase inh 45µM
CCc1ccc(C(c2ccccc2)c2c[nH]c3ccc(C)cc23)s1 (stereo not given)	none (no result: uPA generation, TCR activator, Sfp PPTase inh)
N#Cc1ccc(S(=O)(=O)NCC(=O)OCC(=O)N2CCCC2=O)cc1	ClpP mod 14µM (no result: Sfp PPTase inh)
O=c1nc2ccccc2c2n1CC(CN1CCN(Cc3ccccc3)CC1)N2 (stereo not given)	ClpP mod 16µM
Cn1c(C(c2cc3ccccc3n2C)c2cc3ccccc3n2C)cc2ccccc21	none (no result: uPA generation, TCR activator, Sfp PPTase inh)
CCOc1ccc2[nH]c3c(N4CCN(c5ccccn5)CC4)ncnc3c2c1	ClpP mod 28µM (no result: uPA generation)
Cn1c(=S)ccc2ccccc21	Sfp PPTase inh 45µM (no result: ClpP mod)
Cc1ccccc1-c1nc(CN2CCC(C(=O)NCc3ccccc3Cl)CC2)c(C)o1	none (no result: uPA generation, TCR activator, Sfp PPTase inh)
CCc1nnc(NC(=O)CSc2sc3c(O)cc(=O)[nH]c3c2C#N)s1	Sfp PPTase inh 79µM (no result: ClpP mod)
CCN1CCN(C(=O)c2ccc3c(c2)S(=O)(=O)c2ccccc2C3=O)CC1	uPA generation inconclusive
Cc1ccc(S(=O)(=O)N2CCN(c3nc(C(C)C)c4c(c3C#N)CC(C)(C)OC4)CC2)cc1	ClpP mod 14µM (no result: uPA generation)
O=c1c(S(=O)(=O)c2ccccc2)cn(Cc2cccc(F)c2)c2cc(N3CCCC3)c(F)cc12	none (no result: uPA generation, TCR activator, Sfp PPTase inh)
COc1ccc(C(OCC(O)CN2CCC(O)CC2)c2ccc(OC)cc2)cc1 (stereo not given)	none
CCCN(C(=O)c1cn(C)c(=O)c2cc(OC)c(OC)cc12)c1ccc(CC)cc1	none (no result: uPA generation, TCR activator, Sfp PPTase inh)
c1cc2c(cc1C1CCCCC1)c1c3n2CCCNC3CCC1 (stereo not given)	Sfp PPTase inh 32µM
Cc1cccc(CN2Cc3cccc4c3[C@H](C=CC4)CC2=O)c1	none (no result: uPA generation, TCR activator, Sfp PPTase inh)
CCOC(=O)c1cc2c(=O)n3ccccc3nc2n(C(C)C)c1=NC(=O)c1ccncc1	ClpP mod 28.2µM
CCOc1cc2[nH]c(=O)n(Cc3ccccc3)c(=O)c2cc1OCC	ClpP mod 13µM
CCOc1ccccc1C(=O)Oc1c(Sc2ccccc2)c(C)nn1C(C)(C)C	none (no result: uPA generation, TCR activator, Sfp PPTase inh)
O=[N+]([O-])c1ccc2c(c1)C=CC2	none (no result: uPA generation, TCR activator, Sfp PPTase inh)
CCc1ccc(-n2nc(CO)c(C(=O)NCc3ccccn3)n2)cc1	ClpP mod 14µM (no result: uPA generation, TCR activator, Sfp PPTase inh)
CCOc1ccc(S(=O)(=O)N(CC(=O)NCCSc2ccccc2)c2ccccc2)cc1	none (no result: uPA generation, TCR activator, Sfp PPTase inh)
CCSC[C@H](NC(=O)[C@H](C)N)C(=O)N[C@@H](CC(=O)O)C(=O)N[C@H](C(=O)N[C@@H](C)C(=O)N[C@H](C(=O)N[C@@H](CSCC)C(=O)N[C@H](C(=O)N[C@H](C(=O)N[C@@H](Cc1cnc[nH]1)C(=O)N[C@@H](CCCNC(=N)N)C(=O)N[C@@H](CC(C)C)C(=O)N[C@@H](C)C(=O)NCC(=O)N[C@@H](CC(C)C)C(=O)N[C@@H](CC(C)C)C(=O)N[C@@H](CO)C(=O)N[C@@H](CCCNC(=N)N)C(=O)N[C@@H](CO)C(=O)NCC(=O)NCC(=O)N[C@H](C(=O)N[C@H](C(=O)N[C@@H](CCCCN)C(=O)N[C@@H](CC(N)=O)C(=O)N[C@@H](CC(N)=O)C(=O)N[C@@H](Cc1ccccc1)C(=O)N[C@H](C(=O)N1CCC[C@H]1C(=O)N[C@H](C(=O)N[C@@H](CC(N)=O)C(=O)N[C@H](C(=O)NCC(=O)N[C@@H](CO)C(=O)N[C@@H](CCCCN)C(=O)N[C@@H](C)C(=O)N[C@@H](Cc1ccccc1)C(N)=O)C(C)C)[C@@H](C)O)C(C)C)C(C)C)C(C)C)[C@@H](C)O)C(C)C)[C@@H](C)O)[C@@H](C)O	none (no result: uPA generation, TCR activator, ClpP mod)
Cc1ccc(-c2[nH]c3c(c2-c2c(-n4cccc4)n(C)c(=O)[nH]c2=O)c(=O)[nH]c(=O)n3C)cc1	none (no result: uPA generation, TCR activator, Sfp PPTase inh)
CCCCOc1ccccc1C1C(C(=O)OC)=CN(CC)C=C1C(=O)OC	ClpP mod 14µM
CC(C)C(C(=O)NCC1CCCO1)N(C(=O)CNS(=O)(=O)c1ccc(F)cc1)C1CCCCC1 (stereo not given)	none (no result: ClpP mod)
CCOC(=O)c1cnc(SSc2ncc(C(=O)OCC)c(N)n2)nc1N	Sfp PPTase inh 7.94µM
COc1ccc(NC(=S)Nc2ccc3nccnc3c2)cc1	Sfp PPTase inh 44.7µM
Cc1ccc(-n2nc(C(=O)N(C)Cc3ccccc3)c3c4ccccc4n(C)c3c2=O)cc1	none (no result: uPA generation, TCR activator, Sfp PPTase inh)
O=C(CCCc1c[nH]c2ccccc12)Nc1ncccc1O	none
O=C(CSc1nc2ccccc2c(=O)[nH]1)N1CCN(S(=O)(=O)c2ccccc2)CC1	none (no result: uPA generation)
Cc1cc(C)c2c(N)c(S(=O)(=O)c3ccccc3)sc2n1	Sfp PPTase inh 89µM
COc1cccc(NC(=O)CSc2nc(=O)n(Cc3ccncc3)c3c2CCC3)c1	none (no result: uPA generation, TCR activator, Sfp PPTase inh)
O=C1C2C3C=CC(CC3)C2C(=O)N1c1ccc(Br)cc1[N+](=O)[O-] (stereo not given)	none (no result: ClpP mod)
O=C(COC(=O)Cn1cnc2ccccc21)Nc1cc(S(=O)(=O)N2CCOCC2)ccc1Cl	none (no result: ClpP mod)
N#Cc1nc(-c2cccs2)oc1N1CCN(Cc2ccccc2)CC1	ClpP mod 25µM
COc1ccc(-c2c(C)oc3c(CN4CCN(C)CC4)c(O)ccc3c2=O)cc1	none
Cc1ccc2[nH]cc(C(O)c3c[nH]c4ccc(C)cc34)c2c1	none (no result: uPA generation, TCR activator, Sfp PPTase inh)
Cn1c(=O)c2c(nc(NCC3CCCO3)n2Cc2ccccc2)n(C)c1=O (stereo not given)	ClpP mod 28µM
Cc1ccc2c(c1)NC(=O)C(CC(=O)NCCCN1CCc3ccccc3C1)O2 (stereo not given)	Sfp PPTase inh 50.1µM
N=C1C(c2ccccc2)=C(O)CN1c1cccc2ccccc12	none (no result: ClpP mod)
CCNC(=O)CC1C(=O)N(c2ccc(F)cc2)C(=O)N1CCOC (stereo not given)	none (no result: uPA generation, TCR activator, Sfp PPTase inh)
O=C(/C=C/c1ccco1)c1ccc(NC(=O)C23CC4CC(CC(C4)C2)C3)cc1	Sfp PPTase inh 3.55µM
CC(C)(CO)NC(=O)C12CC3CC(CC(Br)(C3)C1)C2	ClpP mod 20µM
CC(=O)Nc1ccc(S(=O)(=O)N2CCC(c3nnc(-c4ccc(C)cc4)o3)CC2)cc1	Sfp PPTase inh 50µM
CC(C)[C@@H](OCc1ccccc1)[C@H](C)/C=N\OC[C@@H](O)COCc1ccco1	none (no result: uPA generation, TCR activator, ClpP mod)
CC(=O)C1=C(C)NC(SCC(=O)c2ccccc2)=C(C#N)C1c1ccco1 (stereo not given)	Sfp PPTase inh 56µM (no result: uPA generation, TCR activator, ClpP mod)
CN(C)S(=O)(=O)c1cccc(NC(=O)COC(=O)CCSc2ccc(Cl)cc2)c1	none
Cc1cccc(-n2nc([N+](=O)[O-])c(=NC3CCN(Cc4ccccc4)CC3)n2O)c1	uPA generation 2.8µM
